The record followed here is PubChem BioAssay (NCATS).

A short description of assay [1]: Cytotoxicity counterscreen for inhibitors of SARS-CoV-2 cell entry (AID 1645845). Also: nearly all actives have a fitted effect of over 50% in size. An outline of the steps: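 ATP-content luminescence (ATPLite 1step, 15 min RT) read after 48 h compound exposure of Expi293F cells stably expressing human ACE2; normalized to cells-only wells and media-only wells.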
(In general: A counterscreen serves to expose hits that act by an unwanted route or on another target.)

The nature of assay [2]: Primary qHTS to identify inhibitors of SARS-CoV-2 cell entry (AID 1645846). Also: nearly all actives have a fitted effect of over 45% in size. The settings on record: activity change, negative = inhibition: at 57.1 µM (top of the series) unless noted. An outline of the steps:
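HEK293-ACE2 (Expi293F, stable hACE2), 1500 cells/well, o/n 37C; cpd 23 nL pin, 1 h; MLV-PP w/ SARS-CoV-2-S (Wuhan-Hu-1, Δ19 C-term); 48 h 37C; Bright-Glo luminescence; normalized vs S-PP and bald PP.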
Background: In qHTS, concentration-response curves come from the screen itself.

Results filed as inconclusive are left out. Active and inactive are the calls of the source. Calls follow the shape of the full dose curve.

`O=C(O)COc1nn(Cc2ccccc2)c2ccccc12`: the Potency entry in assay [1] and in assay [2] was “inactive” each time.

As for `O=C(OCc1ccccc1)c1ccccc1`, the Potency entry in assay [1] and in assay [2] was “inactive” throughout.

As for `C#C[C@]1(O)CC[C@H]2[C@@H]3CCc4cc(OC5CCCC5)ccc4[C@H]3CC[C@@]21C`, in assay [1], the Potency entry is “inactive”. In assay [2], the activity change, negative = inhibition was -15.1%.

Take `CC(CCc1ccccc1)NCC(O)c1ccc(O)c(C(N)=O)c1` (configuration not stated): in assay [1], the Potency entry is “inactive”. Besides, the activity change, negative = inhibition in assay [2] is -28.2%.

In the case of `O=C(c1ccccc1)C(O)c1ccccc1` (configuration not stated), the Potency entry in assay [1] and in assay [2] was “inactive” each time.

With `CCN(Cc1ccncc1)C(=O)C(CO)c1ccccc1` (configuration not stated), the Potency result in assay [1] and in assay [2] was “inactive” in each case.

Take `O=C(COCCOCCOCC(=O)Nc1c(I)cc(I)c(C(=O)O)c1I)Nc1c(I)cc(I)c(C(=O)O)c1I`: the Potency result in assay [1] and in assay [2] was “inactive” each time.

`CCCCCCCCCCCCOCCO`: in assay [1], the Potency entry was “inactive”. For the same compound, in assay [2], the activity change, negative = inhibition was -19.3%.

Consider `C[C@@H](O)[C@H]1C(=O)N2C(C(=O)O)=C(SCCN=CN)C[C@H]12`, for which the Potency entry in assay [1] and in assay [2] was “inactive” throughout.

`COc1c(N2C[C@@H]3CCCN[C@@H]3C2)c(F)cc2c(=O)c(C(=O)O)cn(C3CC3)c12`: in assay [1], the Potency result was “inactive”. In addition, the activity change, negative = inhibition in assay [2] was -24.8%.

As for `CCc1cccc(CC)c1NC(=O)CN(CC(=O)O)CC(=O)O`, the Potency result in assay [1] and in assay [2] was “inactive” each time.

Turning to `CC(=O)O[C@]1(C(C)=O)CC[C@H]2[C@@H]3C[C@H](C)C4=CC(=O)CC[C@]4(C)[C@H]3CC[C@@]21C`, the Potency result in assay [1] is “inactive”. In assay [2], the activity change, negative = inhibition was -11.3%.

Consider `CC(=O)Oc1cccc(O)c1`, for which the Potency result in assay [1] is “inactive”. Besides, the activity change, negative = inhibition in assay [2] is -13.8%.

As for `CCCNC(C)C(=O)Nc1c(C)csc1C(=O)OC` (configuration not stated), the Potency result in assay [1] and in assay [2] was “inactive” in each case.

Regarding `CCOC(=O)Oc1ccc(CCNC(=O)[C@H](CCSC)NC(C)=O)cc1OC(=O)OCC`, the Potency entry in assay [1] and in assay [2] was “inactive” in each case.

Take `NC[C@H]1O[C@H](O[C@H]2[C@H](O[C@@H]3O[C@H](CO)[C@@H](O)[C@H]3O)C(O)[C@H](N)C[C@@H]2N)[C@H](N)[C@@H](O)[C@@H]1O` (some centres not stated): the outcome in assay [1] was “inactive [at 11.3 µM]”. The activity change, negative = inhibition in assay [2] was -2.22% [at 11.3 µM].
